Source: PubChem BioAssay
Most compounds without a hit are left out; they make up all but 2.6% or so of the library.
HSP90 inh: inhibitors of HSP90 luciferase refolding in rabbit reticulocyte lysate; AID 1789; inhibition, % at 5.6 µM; 290,000 compounds, 0.91% hits; luciferase refolding luminescence, 3 h;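 active = inhibition above the screen-wide mean plus 3 SD, computed separately per campaign, cut at about 16% in these data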;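 note: inhibitors lower the luminescence because luciferase stays unfolded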
LGR2 antag: inhibitors of bursicon-induced Drosophila LGR2 receptor cAMP signaling. inhibition, % at 9.99 µM. 380,000 compounds, 0.35% hits. HEK293 LGR2, CRE-luciferase, bursicon-stimulated, 4 h;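 active = drop in luminescence signal, shown as inhibition above about 50% in the replicate tests, limit read from the data, passing the limit was not always enough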;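 note: agonist challenge used bursicon conditioned medium at about half maximal strength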
aDG glyco up: increases alpha dystroglycan glycosylation; Pro5-aDG cells, alpha-DG glycosylation AlphaScreen (IIH6); 0% Pro5, 100% B10-LARGE cell signal; activation, % at 10 µM; 360,000 compounds, 0.22% hits; AID 624168;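 active = activation of at least 8% versus controls, or a plate z-score of at least 8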;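 note: Pro5 are CHO cells carrying HIG-tagged alpha-DG that lacks glycosylation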
TROY signal inh: inhibitors of TROY-dependent NF-kB signaling; inhibition, % at 10 µM; Q293 LMP1-TROYcd NF-kB luciferase reporter, 4 h; 360,000 compounds, 0.98% hits;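 active = compounds whose plate-normalised and pattern-corrected inhibition of the luciferase reporter signal at the single screening dose is 50% or more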
LMP1 NFkB inh: reduces LMP1-driven NF-kappaB luciferase signal. LMP1-induced NF-kappaB luciferase reporter cells, luminescence. inhibition, % at 12.5 µM. 350,000 compounds, 0.69% hits; in the data active = inhibition above about 41%
TWEAK-Fn14 inh: blocks TWEAK-Fn14 interaction in a reporter cell assay. 360,000 compounds, 2% hits. TWEAK-stimulated Fn14 reporter cells, luciferase luminescence, 8 h. inhibition, % at 10 µM. AID 1159606; in the data active = inhibition above about 50%
A number is an active result; n = inactive; x = no result shown.

SMILES	HSP90 inh	LGR2 antag	aDG glyco up	TROY signal inh	LMP1 NFkB inh	TWEAK-Fn14 inh
COc1ccc(S(=O)(=O)N[C@H]2CC[C@@H](CC(=O)N3CCN(c4ccccc4)CC3)O[C@@H]2CO)cc1	x	n	x	x	x	x
O=C(N/N=C/c1ccc2c(c1)OCO2)c1ccc2c(c1)OCO2	n	n	n	n	n	n
COc1ccc(CNC(=O)C[C@H]2CC[C@H]3[C@@H](COc4ccc(NC(=O)C(C)C)cc4C(=O)N3C)O2)cc1	x	n	x	x	x	x
N#C[C@H]1[C@H](c2ccccc2C2=CCCCC2)[C@@H](CO)N1S(=O)(=O)c1ccccc1	x	67.8	x	x	x	x
CC(CN1CCCCC1)OC(=O)c1ccc2c(c1)OCO2 (stereo not drawn)	n	x	n	n	43	n
CCN1CCN(Cc2ccc(NC(=O)c3cc(NC(=O)c4nccnc4N)cc(OC)c3)cc2C(F)(F)F)CC1	x	n	n	n	n	n
COC(=O)c1c(C)[nH]c(C(C)=O)c1C	n	n	n	n	n	n
COc1cc(NC(=S)N2CCN(CCO)CC2)cc(OC)c1	n	n	n	n	69	n
Cc1c(CN(C)C)c2c(n1Cc1ccccc1)C(=O)c1ccccc1-2	n	n	n	n	n	62
O=C(c1ccccc1)N1C[C@@H]2[C@H](c3ccccc31)[C@@H](CO)N2S(=O)(=O)c1ccccc1	x	n	x	x	x	x
COC(=O)c1ccc2nc(NC(=O)C(C)C)sc2c1	n	n	n	n	n	n
O=C(Nc1ccc(F)cc1)Nc1cc(OCC(F)(F)F)cc(OCC(F)(F)F)c1	n	n	n	52.5	n	54.0
CN1C(=O)c2cc(NC(=O)c3cnccn3)ccc2OC[C@H]2O[C@H](CC(=O)O)CC[C@H]21	x	n	x	x	x	x
C[C@H]1CN([C@@H](C)CO)C(=O)c2cc(NC(=O)CCCN(C)C)ccc2O[C@@H]1CN(C)Cc1ccc(-c2ccccc2)cc1	x	n	x	x	x	x
Oc1ccc(-c2csc(Nc3ccc4c(c3)OCO4)n2)c(O)c1	x	n	n	n	n	n
CC(C)OC(=O)n1c(=S)oc2ccccc21	n	n	n	n	n	n
Cc1[nH]n(-c2nc(-c3ccc(Cl)cc3)cs2)c(=O)c1N=Nc1ccc(O)cc1	n	n	n	n	n	88
C[C@@H]1CN([C@H](C)CO)C(=O)Cc2cc(NS(C)(=O)=O)ccc2O[C@@H]1CN(C)S(=O)(=O)c1cn(C)cn1	x	n	x	x	x	x
Cc1nc2cc(-c3ccccc3)nn2c(N)c1-c1ccccc1	x	n	n	73	n	74
CCOc1ccc(NC(=S)Nc2ccc3nsnc3c2)cc1	n	n	7.8	n	n	n
Cc1[nH]c2ccccc2c1C(=O)CN1CCCCC1C (stereo not drawn)	n	x	n	x	n	79
CC(=O)Nc1ccc(S(=O)(=O)Nc2cccc(-c3nc4cc(C)ccc4o3)c2)cc1	x	n	3.9	n	n	n
O=C(COc1ccccc1)Nc1sc2c(c1C(=O)NCc1cccnc1)CCCC2	n	n	n	n	n	n
O=C(CSCc1cccc(CSCC(=O)Nc2ccc3ccccc3c2)n1)Nc1ccc2ccccc2c1	n	x	n	n	n	67.1
CC(C)NC(=O)Nc1ccc2c(c1)C(=O)N([C@@H](C)CO)C[C@H](C)[C@H](CN(C)C(=O)C1CCCCC1)OCCCC[C@@H](C)O2	x	n	x	x	x	x
SMILES	HSP90 inh	LGR2 antag	aDG glyco up	TROY signal inh	LMP1 NFkB inh	TWEAK-Fn14 inh
O=[N+]([O-])c1ccc(NC(=S)NCc2ccc(F)cc2)cc1	n	n	n	56	n	n
Cc1ccc(CSc2nccc(-c3c(C)nc4ccccn34)n2)cc1	n	n	n	n	x	57
COc1ccc(-n2nc(C(=O)N3CCCCC3)c(C)c(C#N)c2=O)cc1	n	n	n	n	n	n
COc1ccc(/C=N/NC(=O)c2nc(-c3ccccc3)cc(-c3ccccc3)n2)cc1O	n	n	n	n	n	54
Cc1cc2ncn(CCOc3ccccc3C#N)c2cc1C	n	n	n	x	n	55
COc1ccc(-c2cc(C(F)(F)F)n3nc(C(=O)N4CCOCC4)nc3n2)cc1	n	n	n	n	44	n
COc1cc(C)ccc1OCCCOc1ccccc1Br	n	x	n	n	n	n
C/C(=N\Nc1nc2c(s1)CCCC2)c1ccc(Cl)cc1	n	x	n	n	n	55
CN(C)c1ccc(/C=C/c2ccc3ccccc3n2)cc1	84	93	n	76	76	99
O=S(=O)(c1ccc2c(c1)OCCO2)N1CCC(c2nc3ccccc3s2)CC1	n	n	n	n	n	53
C[C@@H]1CN([C@H](C)CO)C(=O)c2cc(NS(C)(=O)=O)ccc2O[C@@H](C)CCCCO[C@@H]1CN(C)S(C)(=O)=O	x	n	x	x	x	x
Cc1ccc(-n2cc(CNCCc3ncc(C)[nH]3)c(-c3ccc(F)cc3)n2)cc1	n	n	11	n	n	n
O=C(CSCC(=O)N1CCCc2ccccc21)Nc1nc(-c2ccccc2)cs1	n	n	n	n	n	52
Cc1nc([N+](=O)[O-])c(Sc2nc3ccccc3[nH]2)n1Cc1ccccc1	n	n	n	n	n	57
CCN1CCN(Cc2ccc(NC(=O)c3cc(NC(=O)c4cncc(-c5ccc(C#N)cc5)c4)cc(OC)c3)cc2C(F)(F)F)CC1	x	n	n	n	n	n
O=c1cc(-c2c(F)c(F)c(F)c(F)c2F)oc2ccccc12	n	67	n	66	n	n
O=c1cc(N=Nc2ccc(Cl)cc2)[nH]c(=O)[nH]1	n	n	n	n	n	58
S=c1[nH]ncn1/N=C/c1ccccc1	n	x	n	n	n	n
COc1ccc(-c2n(CC(=O)OC3CC(C)CCC3C(C)C)c3ccccc3[n+]2C)cc1 (stereo not drawn)	n	n	n	n	n	80
COc1ccc(NC(=O)N(C)C[C@H]2Oc3c(NC(=O)CCCCCC(=O)Nc4ccccc4N)cccc3C(=O)N([C@@H](C)CO)C[C@H]2C)cc1	x	n	x	x	x	x
Cc1noc(C)c1NC(=O)N(C)C[C@H]1Oc2c(NS(=O)(=O)c3ccc(Cl)cc3)cccc2C(=O)N([C@H](C)CO)C[C@H]1C	x	n	x	x	x	x
COc1ccc2c(c1)c(CC(=O)NCc1cc([N+](=O)[O-])ccc1O)c(C)n2C(=O)c1ccc(Cl)cc1	n	n	n	62	n	n
O=C(/C=C/Nc1cccc(F)c1)c1ccco1	n	x	n	n	n	n
C[C@H]1CN([C@@H](C)CO)S(=O)(=O)c2ccc(C3=CCCC3)cc2O[C@@H]1CN(C)C(=O)c1cnccn1	x	n	x	x	x	x
CCOC(=O)c1c(C)[nH]c(C2=NNC(=Nc3ccccc3OC)SC2)c1C	n	n	n	n	n	51
COc1ccccc1-c1ccc([C@@H]2[C@H]3CN(S(=O)(=O)c4cn(C)cn4)CCCCN3[C@H]2CO)cc1	x	n	x	x	x	x
COc1ccc(-c2ccc3c(c2)[C@H]2[C@H](CCN2S(=O)(=O)c2ccc(OC)cc2)[C@H](CO)N3C)cc1	x	n	x	x	x	x
Cc1ccc(-c2ccc3c(c2)O[C@@H](CN(C)Cc2ccc(F)cc2)[C@H](C)CN([C@@H](C)CO)S3(=O)=O)cc1	x	n	x	x	x	x
COc1ccc(/C=C2\C(=O)OCc3cc(OC)c(OC)cc32)cc1OC	n	n	n	n	n	n
c1ccc(-c2csc(NNC3=NCCCCC3)n2)cc1	n	n	n	53	n	n
